This is a sample that favours compounds with a hit; in the whole collection about 4.8% have one here.
HIF activator: HIF pathway transcriptional activators, primary screen, cell-based, U2OS HRE-luciferase, luminescence; U2OS HRE-luciferase reporter; normalized: DMSO 0%, desferrioxamine 100%; activation, % at 7.5 µM (by protocol); 300,000 tested, 0.32% active;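 active = mean activation of at least 10% of the iron chelator positive control signal, with at least half of replicates also reaching 10%; inconclusive = mean and replicate majority disagree about reaching 10%; inactive = mean and most replicates under 10%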
AI-2 QS mod: Vibrio harveyi AI-2 quorum sensing modulators, primary screen, JMH597 strain, luminescence/OD600 ratio; activity change, % at 7.5 µM; 300,000 tested, 0.4% active; Vibrio harveyi JMH597 AI-2 luminescence/OD600 ratio, 9 h; hits give low values; strain lacks LuxN and CqsS sensors; 0 = neutral-control median; in the data active = activity change below about -75%, passing the limit was not always enough; inconclusive = no clear call, values can overlap the other calls;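 note: luminescence divided by OD600 gain over 9 h not by final OD600 alone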
ALR inh: inhibitors of human ALR sulfhydryl oxidase, primary screen, biochemical, H2O2 detection, HRP-luminol luminescence, single point. FAD-linked sulfhydryl oxidase ALR (Homo sapiens), P55789. purified ALR, DTT oxidation. inhibition, % (test concentration not listed). 290,000 tested, 3.8% active. AID 485317, 2010;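 active = mean replicate inhibition above about 79%, with every replicate also reaching it, limit read from the data; inconclusive = only one of the two criteria met; inactive = mean below limit and not every replicate reaching it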
Target sequence (P55789 whole entry, looked up): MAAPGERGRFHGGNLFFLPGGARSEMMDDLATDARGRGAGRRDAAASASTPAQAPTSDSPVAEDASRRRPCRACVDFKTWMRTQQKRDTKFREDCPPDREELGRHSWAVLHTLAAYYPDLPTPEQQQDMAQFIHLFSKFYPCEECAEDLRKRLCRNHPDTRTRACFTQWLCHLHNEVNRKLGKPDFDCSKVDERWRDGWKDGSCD
SUMO Mot1 rescue: yeast Mot1-301 growth rescue at high temperature, primary screen, SUMOylation pathway inhibitor project, S. cerevisiae, ATP luminescence, 38.5C. S. cerevisiae Mot1-301 growth rescue; percent above DMSO median, 100 means doubled. growth rescue, % at 18.8 µM. 320,000 tested, 1% active. AID 2716, 2010;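 active = every valid replicate shows activation above 250% relative to neutral control wells; inactive = the rest, any valid replicate at or below 250%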;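 note: OY570 slx delta 5 strain wells were the positive control but not used for scaling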
* marks the source's active call; other numbers are inactive results.

Results for Cc1cc(NS(=O)(=O)c2ccc(Nc3nc(-c4sc(N)nc4C)cs3)cc2)no1 ?
HIF activator: 0.1; AI-2 QS mod: 20.3; ALR inh: 99.2*; SUMO Mot1 rescue: 8.0

What do the screens show for `CC(C)(C)c1cc(C(=O)N/N=C/c2ccc(O)cc2)n(-c2ccccc2)n1`?
HIF activator: -0.4; AI-2 QS mod: 23.9; ALR inh: 93.7*; SUMO Mot1 rescue: 2.6

How did CCN(CC)c1ccc2c(C)c(CO)c(=O)oc2c1 do in these assays?
HIF activator: 0.2; AI-2 QS mod: 28.3; ALR inh: 99.3*; SUMO Mot1 rescue: 4.5

Results for CN(C)S(=O)(=O)c1cccc(COc2ncnc3c(Cl)cc(Cl)cc23)c1 ?
HIF activator: 0.0; AI-2 QS mod: 46.5; ALR inh: -2.0; SUMO Mot1 rescue: 21.2

What do the screens show for `O=C1CC2(CCN(C(=O)c3ccc(F)cc3)CC2)Oc2ccccc21`?
HIF activator: -7.3; AI-2 QS mod: 13.4; ALR inh: 0.7; SUMO Mot1 rescue: -0.3

Results for NS(=O)(=O)c1ccc(SCc2ccccc2)nc1 ?
HIF activator: -0.3; AI-2 QS mod: 24.9; ALR inh: -0.9; SUMO Mot1 rescue: 127.7

How did COC(=O)c1ccc(-c2nc3cc(N)ccc3o2)cc1 do in these assays?
HIF activator: -11.9; AI-2 QS mod: 21.5; ALR inh: 95.2*; SUMO Mot1 rescue: -3.3

Results for COc1ccccc1C(NC(C)=O)c1cc(Cl)c2cccnc2c1O (stereo unspecified) ?
HIF activator: 0.4; AI-2 QS mod: -1.0; ALR inh: -16.7; SUMO Mot1 rescue: 0.5

How did CCOC(=O)c1ccc(NC(=O)NCc2c(C)nn(CC)c2C)cc1 do in these assays?
HIF activator: 0.0; AI-2 QS mod: 9.7; ALR inh: 1.8; SUMO Mot1 rescue: -0.3

How did COc1cc2ccc(=O)oc2cc1OCC(O)C(C)(C)O (stereo unspecified) do in these assays?
HIF activator: -0.1; AI-2 QS mod: 4.8; ALR inh: 5.0; SUMO Mot1 rescue: -11.7

What do the screens show for `NC(=O)NC(=O)CN1C(=O)NC(c2ccccc2)(c2ccccc2)C1=O`?
HIF activator: 2.5; AI-2 QS mod: 7.3; ALR inh: -6.7; SUMO Mot1 rescue: 187.6

Results for COc1ccccc1/C=C1\SC(=S)N(C(C(=O)O)c2ccccc2)C1=O (stereo unspecified) ?
HIF activator: -0.4; AI-2 QS mod: 10.6; ALR inh: 51.4; SUMO Mot1 rescue: 11.4

How did O=C(NCCCn1ccnc1)C(=O)NCC(c1ccco1)N1CCN(c2ccccc2)CC1 (stereo unspecified) do in these assays?
HIF activator: 0.2; AI-2 QS mod: -0.4; ALR inh: 99.1*; SUMO Mot1 rescue: 10.1

What do the screens show for `O=S(=O)(Nc1nc2ccccc2nc1N1CCN(c2ccccc2)CC1)c1ccc(F)cc1`?
HIF activator: 0.1; AI-2 QS mod: 30.4; ALR inh: 11.7; SUMO Mot1 rescue: 526.0*

How did COc1ccc(N2C(=O)CC(NCC#N)C2=O)cc1 (stereo unspecified) do in these assays?
HIF activator: -1.2; AI-2 QS mod: 22.2; ALR inh: -2.6; SUMO Mot1 rescue: -8.2

What do the screens show for `O=C(Cc1ccc2c(c1)OCCO2)N1CCN(S(=O)(=O)c2cccc(C(F)(F)F)c2)CC1`?
HIF activator: -0.5; AI-2 QS mod: 12.7; ALR inh: 89.5*; SUMO Mot1 rescue: 196.6

How did COc1cc(NC(=O)CSCc2ccc(Cl)cc2Cl)c(C(=O)O)cc1OC do in these assays?
HIF activator: -2.4; AI-2 QS mod: 6.9; ALR inh: 72.8; SUMO Mot1 rescue: 2.4

What do the screens show for `Cc1ccc(NS(=O)(=O)c2ccc(C)c(NC(=S)NCCN3CCOCC3)c2)c(C)c1`?
SUMO Mot1 rescue: -7.1

How did Cc1ccc(OCC(=O)N2CCCC(CO)(CCOc3ccccc3)C2)cc1 (stereo unspecified) do in these assays?
HIF activator: 0.4; AI-2 QS mod: 24.3; ALR inh: -7.0; SUMO Mot1 rescue: -7.2

What do the screens show for `CSc1ccccc1C(=O)N(C)C(c1ccccc1)c1ccccc1`?
HIF activator: 0.7; AI-2 QS mod: 26.2; ALR inh: -4.6; SUMO Mot1 rescue: -16.3

What do the screens show for `O=C(O)C1CCN(C(=O)c2ccccc2N2C(=O)[C@@H]3Cc4c([nH]c5ccccc45)C(c4cccc(Cl)c4)N3C2=O)CC1` (stereo partly specified)?
HIF activator: 0.0; AI-2 QS mod: 5.6; ALR inh: 98.8*; SUMO Mot1 rescue: 1.7

How did COc1cc(/C=N/NC(=O)c2ccncc2)ccc1O do in these assays?
HIF activator: -0.1; AI-2 QS mod: 18.5; ALR inh: 98.7*; SUMO Mot1 rescue: -2.6

Results for CCN(C1CCS(=O)(=O)C1)S(=O)(=O)c1ccc2ccccc2c1 (stereo unspecified) ?
HIF activator: -0.1; AI-2 QS mod: 20.3; ALR inh: -4.1; SUMO Mot1 rescue: 325.2*

What do the screens show for `COc1ccc(NC(=S)NNC(=O)Cn2nc([N+](=O)[O-])cc2C)cc1`?
HIF activator: 0.2; AI-2 QS mod: 19.1; ALR inh: 81.2*; SUMO Mot1 rescue: 18.2

Results for CS(=O)(=O)N1CCC(Oc2ccccc2C(=O)N2CCN(CC3CC3)CC2)CC1 ?
HIF activator: -0.8; AI-2 QS mod: 16.9; ALR inh: 0.0; SUMO Mot1 rescue: -14.0

What do the screens show for `CCOc1cc(-c2cc(-c3ccc(N)cc3)nc(N)c2C#N)ccc1O`?
HIF activator: 0.1; AI-2 QS mod: 21.3; SUMO Mot1 rescue: -15.9

Results for CC1(C)CC(=O)C(C(C2=C(O)CC(C)(C)CC2=O)c2ccc([N+](=O)[O-])cc2)C(=O)C1 (stereo unspecified) ?
HIF activator: -5.3; AI-2 QS mod: 5.8; ALR inh: 22.7; SUMO Mot1 rescue: 10.1

What do the screens show for `CC(C)c1ccc(O)c(NC(=O)c2cccnc2)c1`?
HIF activator: -0.2; AI-2 QS mod: -44.4; ALR inh: 88.7*; SUMO Mot1 rescue: -19.4

What do the screens show for `Cc1ccc(O)c(-c2cc(C(F)(F)C(F)F)[nH]n2)c1`?
HIF activator: 0.3; AI-2 QS mod: 13.5; ALR inh: 98.2*; SUMO Mot1 rescue: 96.4

What do the screens show for `NC(CSCc1ccccc1Cl)C(=O)O` (stereo unspecified)?
HIF activator: -0.7; AI-2 QS mod: 6.6; ALR inh: 57.5; SUMO Mot1 rescue: 2.2

Results for COc1cc(C(=O)NC2CCN(CC(=O)Nc3cccc(C)c3C)CC2)cc(OC)c1OC ?
HIF activator: 0.5; ALR inh: -1.9; SUMO Mot1 rescue: -8.9

What do the screens show for `Oc1ccc(CN2CCc3ccccc3C2)c2cccnc12`?
HIF activator: 158.8*; AI-2 QS mod: 78.3; ALR inh: -5.6; SUMO Mot1 rescue: -15.0

Results for Cc1ccc(C)n1-c1sc2c(c1C(=O)O)CCCC2 ?
HIF activator: 0.4; AI-2 QS mod: 31.9; ALR inh: 96.1*; SUMO Mot1 rescue: -3.5

Results for O=C(Nc1ccccc1F)c1ccc([N+](=O)[O-])s1 ?
HIF activator: 0.4; AI-2 QS mod: -115.2*; SUMO Mot1 rescue: -33.8

What do the screens show for `Cc1ccc(C2c3[nH]c4ccccc4c3C[C@H]3C(=O)N(c4ccccc4C(=O)N4CCC(C(=O)O)CC4)C(=O)N23)cc1` (stereo partly specified)?
HIF activator: -0.3; AI-2 QS mod: 17.0; ALR inh: 15.9; SUMO Mot1 rescue: 22.2

How did COC(=O)c1cc(CN2CCN(c3ccccc3)CC2)ccc1O do in these assays?
HIF activator: -1.0; AI-2 QS mod: 33.4; ALR inh: 97.8*; SUMO Mot1 rescue: 13.6

From PubChem
